Most compounds without a hit are left out; they make up all but 3.7% or so of the library.
GPR32 ag = activates human resolvin D1 receptor GPR32. 48,000 compounds, 2.5% hits. activation, % at 76.9 µM. CHO-K1 GPR32 beta-arrestin PathHunter luminescence, 90 min; zero percent set by DMSO-only wells;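 active = activation of at least 60% and not above a set upper limit, about 1 call in 100 departs from these limits; inconclusive = activation of 40% to 60%, or above that upper limit; inactive = activation under 40%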; note: 0% is about no effect
Target sequence (O75388 whole entry, looked up): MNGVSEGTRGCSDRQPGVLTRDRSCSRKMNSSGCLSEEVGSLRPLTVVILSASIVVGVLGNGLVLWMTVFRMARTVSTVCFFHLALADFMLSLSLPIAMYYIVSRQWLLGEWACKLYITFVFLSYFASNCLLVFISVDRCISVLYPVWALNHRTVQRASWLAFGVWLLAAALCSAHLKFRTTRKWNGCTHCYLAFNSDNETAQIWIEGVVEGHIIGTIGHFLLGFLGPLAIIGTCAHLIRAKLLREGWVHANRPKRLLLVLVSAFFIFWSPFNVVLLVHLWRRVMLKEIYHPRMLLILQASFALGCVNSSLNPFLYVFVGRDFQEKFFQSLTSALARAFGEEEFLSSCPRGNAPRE
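Using DMSO wells as EC0, agonist-induced signal was taken as chemiluminescence from beta-Gal reconstituted upon beta-arrestin recruitment to GPR32 in CHO-K1 cells after 90 min compound treatment.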
HTT prom inh = HTT promoter inhibition; HEK293 HTT promoter firefly luciferase reporter, 24 h; Potency, µM (series often up to 57.5 µM), for the others: at the highest dose activity change, negative = inhibition, actives largely listed as inhibitors; 48,000 compounds, 0.93% hits; AID 1508623; note: potency is the fitted concentration of half-maximal effect; nearly all actives have a fitted effect of over 50% in size
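Luminescence was read after Dual-Glo reagent and a 10 min room-temperature incubation. Values were normalized to vehicle (0% activity) and zero RLU (-100% activity). Reporter HEK293 cells had been exposed to compounds (up to 57.5 uM final) for 24 h.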
HTT-AS act = HTT-AS promoter activation | AID 1508624 | HEK293 HTT-AS promoter firefly luciferase reporter, 24 h; response scale: percent change from vehicle, -100% = no light | Potency, µM (top dose mostly 57.5 µM), inactives show at the top dose activity change, positive = activation, hits mostly activators | 48,000 compounds, 0.24% hits; note: potency is the fitted concentration of half-maximal effect; nearly all actives have a fitted effect of over 55% in size
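HEK293 Fluc reporter, 2,500 cells/well, 24 h pre-culture; cpds up to 57.5 uM final, 24 h 37 degrees C; Dual-Glo, 10 min RT; normalized vehicle = 0%, zero RLU = -100%.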
* = called active by the depositor; ! = not confirmed by another sample; [ ] = another dose, or the depositor's remark. Unless noted, calls come from the whole dose curve; as a rule, active = well fitted curve in the direction sought with a large enough effect; inconclusive = small, poorly fitted or top-dose-only effect, or another doubt; inactive = no such curve, though single readings can be large; an effect the other way counts as inactive or inconclusive.

CN(C)CCN1CCN(c2cccc(Cl)c2)C1=O was read as GPR32 ag 5, HTT prom inh 1% and HTT-AS act 0%.
`COc1ccc(OCCn2c(NC(=O)c3ccc(OC)cc3)nc3ccccc32)cc1` gave GPR32 ag 63*, HTT prom inh -17%[11.5 µM] and HTT-AS act inconclusive.
`COC(=O)C1=C(C)NC(C)=C(C(=O)OCCc2ccc(N3CCN(C(c4ccccc4)c4ccccc4)CC3)cc2)C1c1cccc([N+](=O)[O-])c1` (configuration not stated) gave GPR32 ag 0, HTT prom inh -5% and HTT-AS act -3%.
For CC1(C)SCCN(S(=O)(=O)c2ccc(OCC#CCO)cc2)[C@@H]1C(=O)NO the results were HTT prom inh 2% and HTT-AS act -2%.
COc1cccc(NC(=O)CN2C(=O)c3cccc4cccc2c34)c1 was read as GPR32 ag inconclusive, HTT prom inh inconclusive and HTT-AS act -7%[11.5 µM].
COc1cc(-c2noc(C3CC(=O)N(c4cc(C)ccc4C)C3)n2)cc(OC)c1OC (configuration not stated) was read as GPR32 ag 76*, HTT prom inh -24% and HTT-AS act -8%.
For CCN1CCOC(=O)C1CC(=O)Nc1ccc(Br)cc1 (configuration not stated) the results were GPR32 ag 74*, HTT prom inh -11% and HTT-AS act -23%.
For COc1ccccc1N1CCN(CC(O)COc2ccc(Cl)c(C)c2)CC1 (configuration not stated) the results were GPR32 ag 118*, HTT prom inh 7%[11.5 µM] and HTT-AS act 16%[11.5 µM].
`CCC(C(=O)Nc1c(C)cc(C)cc1C)n1c(=O)c(-c2ccccc2NC(C)=O)nc2ccccc21` (configuration not stated) gave GPR32 ag 0, HTT prom inh -9% and HTT-AS act -7%.
`CCOc1cc2sc(N3CCC(C(=O)Nc4ccc(C)cc4C)CC3)nc2cc1Br` gave GPR32 ag -5, HTT prom inh 78% and HTT-AS act inconclusive.
`COc1cc2c(Nc3ccc(Cl)c(Cl)c3F)ncnc2cc1OCC1C[C@@H]2CN(C)C[C@H]2C1` gave HTT prom inh inconclusive and HTT-AS act -50%.
COc1cc(C2CC(=O)N(Cc3cccc(F)c3)c3ccccc3S2)cc(OC)c1OC (configuration not stated) was read as GPR32 ag 10, HTT prom inh 20µM* and HTT-AS act -69%.
Screening Cc1ccc(NC(=O)c2c(NC(=O)C(F)(F)F)sc3c2CCCCC3)cc1 returned GPR32 ag 62*, HTT prom inh 1.4µM* and HTT-AS act -94%.
`COc1ccc(-c2cc(C(F)(F)F)nc(SCCC(=O)Nc3ccc(O)cc3)n2)cc1` gave GPR32 ag 86*, HTT prom inh inconclusive and HTT-AS act -38%.
CC(C)n1c(C=C[C@H](O)C[C@H](O)CC(=O)O)c(-c2ccc(F)cc2)c2ccccc21 was read as HTT prom inh 14% and HTT-AS act 23%.
CCc1ccc(OCC(=O)Nc2ncn[nH]2)c(Br)c1 was read as GPR32 ag 2, HTT prom inh 54% and HTT-AS act 25µM*.
NS(=O)(=O)c1ccc(N2CCCCS2(=O)=O)cc1 was read as GPR32 ag -4, HTT prom inh 7% and HTT-AS act 2%.
`Cc1ccc(CNC(=O)c2c(C)oc3nc(C)nc(N4CCOCC4)c23)cc1` gave GPR32 ag -5, HTT prom inh -4% and HTT-AS act -6%.
`CC(C)OC(=O)CCCC=CC[C@@H]1[C@H](C=C[C@@H](O)COc2cccc(C(F)(F)F)c2)[C@H](O)C[C@@H]1O` gave HTT prom inh inconclusive and HTT-AS act -34%.
For Cc1cc(Nc2ccc(Cl)cc2)n2cnnc2n1 the results were GPR32 ag -4, HTT prom inh -6% and HTT-AS act -4%.
Screening O=C(CSc1nccn1Cc1ccco1)Nc1ccc(F)cc1 returned GPR32 ag -6, HTT prom inh -4% and HTT-AS act 34%.
Screening COc1cc(Cl)c(S(=O)(=O)N2CCN(c3c(C)cccc3C)CC2)cc1Cl returned GPR32 ag -9, HTT prom inh -7% and HTT-AS act -24%.
CCCCCOC(=O)Nc1nc(=O)n([C@@H]2O[C@H](C)[C@@H](O)C2O)cc1F (some centres not stated) was read as HTT prom inh -3% and HTT-AS act 10%.
CC(C)c1ccc(OCC(=O)Nc2c(Cl)ccc3nsnc23)cc1 was read as GPR32 ag 45, HTT prom inh -29% and HTT-AS act -10%.
Cc1ccc(NC(=O)c2nnn(Cc3cccc(C(F)(F)F)c3)c2N)c(C)c1 was read as GPR32 ag 93*, HTT prom inh -27% and HTT-AS act 1%.
CCOc1ccc(CCNC(=O)c2cccc(-n3c(C)nc4cccnc43)c2C)cc1 was read as GPR32 ag 0, HTT prom inh inconclusive and HTT-AS act -24%.
`CCn1ccc2c(OCC(=O)Nc3ccccc3C(F)(F)F)cccc2c1=O` gave GPR32 ag 85*, HTT prom inh inconclusive and HTT-AS act -34%.
For CC=C(C)C(=O)O[C@H]1C(C)=C[C@]23C(=O)[C@@H](C=C(CO)[C@@H](O)[C@]12O)[C@H]1[C@@H](C[C@H]3C)C1(C)C the results were HTT prom inh -10% and HTT-AS act 4%.
For Clc1cccc(N2CCN(c3ncnc4c3nc3n4CCCC3)CC2)c1 the results were GPR32 ag 13, HTT prom inh -28% and HTT-AS act inconclusive.
Screening COc1cccc(NC(=O)CSc2nc(=O)[nH]c3c2CCCC3)c1 returned GPR32 ag -4, HTT prom inh -36% and HTT-AS act -24%.
For Cc1ccc(NC(=O)c2c(NC(=O)c3ccccc3)sc3c2CCC3)cc1 the results were GPR32 ag -5, HTT prom inh 20% and HTT-AS act 10%.
`O=C(Nc1cccc(Cl)c1)c1c(NC(=O)C(F)(F)F)sc2c1CCCC2` gave GPR32 ag 37, HTT prom inh 1.8µM* and HTT-AS act -94%.
Screening Cc1[nH]nc2ccc(-c3cncc(OC[C@@H](N)Cc4ccccc4)c3)cc12 returned HTT prom inh inconclusive and HTT-AS act -43%.
CCOc1ccc(CCNC(=O)CSCc2nc(-c3cccc(C)c3)oc2C)cc1OCC was read as GPR32 ag -12, HTT prom inh inconclusive and HTT-AS act -29%.
For CN(C)CCN(C)C(=O)c1ccc(NC(=O)Nc2ccc(-c3nc(N4CCOCC4)c4ccn(CC(F)(F)F)c4n3)cc2)cc1 the results were HTT prom inh inconclusive and HTT-AS act -47%.
`O=C1CC(c2cc(F)cc(F)c2)c2cc3c(cc2N1)OCO3` (configuration not stated) gave GPR32 ag 38, HTT prom inh inconclusive and HTT-AS act -26%.
Screening CCOC(=O)c1c(C)[nH]c(C)c1S(=O)(=O)N1CCC(C(=O)N2CCN(c3ccc(Cl)cc3)CC2)CC1 returned GPR32 ag -4, HTT prom inh inconclusive and HTT-AS act -12%.
`Cc1ccc(OCC(=O)Nc2cc(-c3cccc(C)c3)nn2-c2ccccc2)cc1` gave GPR32 ag -20, HTT prom inh 30% and HTT-AS act 28%.
CN1CCN(c2cc(C(=O)Nc3ccc4c(c3)-c3c(c(C(N)=O)nn3-c3ccc(F)cc3)CC4)c(Cl)cn2)CC1 was read as HTT prom inh inconclusive and HTT-AS act -7%.

Source: PubChem (National Center for Advancing Translational Sciences (NCATS))
